Records with an inconclusive call do not appear. A call without a number means that no potency is given here. Calls of active or inactive are those of the source. Calls follow the shape of the dose curve; as a rule, active = well fitted activation curve with a large enough effect in the repeat runs; inconclusive = weak or mixed curves; inactive = flat fitted curve, though single readings scatter.
Assay: A CellTox Green Cytotoxicity Assay to monitor cytotoxicity in HepG2 cells - 8 hour (AID 1224890); also: nearly all actives have a fitted effect of over 45% in size
Details: CellTox Green fluorescence; series mostly up to 76.8 µM
Description: National Center for Advancing Translational Sciences [NCATS]
NIH Chemical Genomics Center [NCGC]
U.S. Environmental Protection Agency [EPA]
National Institutes of Environmental Health Sciences [NIEHS]
National Toxicology Program [NTP]
Cell-based models are critical for drug discovery. Determining the natural cytotoxic effects resulting from test compounds is an essential research activity. A CellTox Green Cytotoxicity Assay to monitor cytotoxicity in real time of continues cell culture during 40 hours of the compound treatment was used to screen Tox21 10K library compounds in HepG2 cells. CellTox Green Cytotoxicity Assay is a nonlytic, homogeneous, biofluorescent method to measure cytotoxicity in cell culture after experimental manipulation. The assay system uses a proprietary asymmetric cyanine dye that is excluded from viable cells but preferentially stains the dead cell's DNA. […] Viable cells produce no appreciable increases in fluorescence. Therefore, the fluorescence signal produced by the binding interaction with dead cell DNA is proportional to cytotoxicity.
The mixture of HepG2 cell suspension and reagents were dispensed at 600cells/6 ul/well in 1536-well tissue culture treated black solid bottom plates using a Multidrop dispenser. After the assay plates were incubated at a 37 C/5% CO2 incubator for 5 hours, 23 nL of compounds dissolved in DMSO, positive and negative controls was transferred to the assay plate by a pintool work station. The plates were incubated at 37 C for 40 hours. The fluorescence intensity were measured at 0h, 8h, 16h, 24h, 32h and 40h time points using ViewLux plate reader during compound treatment.

| SMILES | Potency |
| --- | --- |
| CCN(CC)CCOc1ccccc1C(=O)CCc1ccccc1 | inactive |
| CCN(Cc1cccc(S(=O)(=O)O)c1)c1ccc(C(=C2C=CC(=[N+](CC)Cc3cccc(S(=O)(=O)O)c3)C=C2)c2ccc(O)cc2S(=O)(=O)[O-])cc1 | inactive |
| COc1ccc(/C=C/C(=O)c2ccc(OC)cc2OC)cc1 | inactive |
| COC1CCC=CO1 (stereo not given) | inactive |
| CC(C)C(=O)OCCOc1ccccc1 | inactive |
| O=C(O)CO | inactive |
| C=C(C)C(=O)OCCC(F)(F)C(F)(F)C(F)(F)C(F)(F)C(F)(F)C(F)(F)F | inactive |
| CC(=O)OCCC(C)CC(C)(C)C (stereo not given) | inactive |
| O=C(C(=O)c1ccco1)c1ccco1 | inactive |
| CCC1CCC(CCC(=O)O)C1 (stereo not given) | inactive |
| CCCCCCOC(=O)CCCCC | inactive |
| CCCCCCCCCCCCCCCCCC(=O)OCC(CC)CCCC (stereo not given) | inactive |
| CC(=O)C(C)=O | inactive |
| CC1CCc2nccnc21 (stereo not given) | inactive |
| O=C(O)c1ccc(O)cc1O | inactive |
| Cc1ccc(NC(=O)N(C)C)cc1NC(=O)N(C)C | inactive |
| O=[N+]([O-])c1ccc2ncccc2c1 | inactive |
| C[C@H](CS)C(=O)N1CCC[C@H]1C(=O)O | inactive |
| CCN(CC)C(=O)N1CCN(C)CC1 | inactive |
| CCCCCCC(O)CCOC(C)=O (stereo not given) | inactive |

| SMILES | Potency |
| --- | --- |
| c1ccc(CNc2ncnc3c2ncn3C2CCCCO2)cc1 (stereo not given) | inactive |
| COc1ccc(CCN(C)CCCN2CCc3cc(OC)c(OC)cc3CC2=O)cc1OC | inactive |
| Nc1c(Cl)cc(Cl)cc1[N+](=O)[O-] | inactive |
| Oc1cccc2[nH]ccc12 | inactive |
| FC(F)(F)C(F)(F)C(F)(F)C(F)(F)CCI | inactive |
| N[C@@H](Cc1cc(I)c(O)c(I)c1)C(=O)O | inactive |
| ClC1=C(Cl)C1(Cl)Cl | inactive |
| Nc1ccc(F)cc1 | inactive |
| CC(O)Cn1cnc2c1c(=O)n(C)c(=O)n2C (stereo not given) | inactive |
| COc1ccc(C(=O)NCc2ccc(OCCN(C)C)cc2)cc1OC | inactive |
| CC1CCCC(=O)C1=O (stereo not given) | inactive |
| CC1=C2[C@@H]([C@H](C)CC[C@H]2/C=C(\C)C(=O)O)[C@H](O)C1 | inactive |
| CN=C(N)NC(=O)Nc1c(C)cccc1C | inactive |
| C1CCCCC1 | inactive |
| Nc1ccn([C@H]2CS[C@@H](CO)O2)c(=O)n1 | inactive |
| Cc1ccc(N(CCO)CCO)cc1 | inactive |
| CCC(CO)(CO)[N+](=O)[O-] | inactive |
| COC(=O)Nc1nc2ccc(C(=O)C3CC3)cc2[nH]1 | inactive |
| CC(=O)OCC(C)C | inactive |
| Cc1c(C2(c3cc(Br)c(O)c(Br)c3C)OS(=O)(=O)c3ccccc32)cc(Br)c(O)c1Br | inactive |

Reference: PubChem BioAssay (Tox21)
